Molecules are shown by their SMILES. The whole screen tested about 220,000 compounds, of which about 910 (0.41%) were called active. This is one part of a sample in which actives are shown more often than they occur. Potency and affinity values are given separately. A number with no mark means an inactive call.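 Rule for the calls: active = primary inhibition above the hit cutoff, then over 50% inhibition at one or more dose response concentrations (cut at about 23% in these data, passing the limit was not always enough); inconclusive = conflicting primary data, or primary hits not chosen for dose response; inactive = low primary inhibition, or under 50% at every dose.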

A word on the inhibition: it is the drop in the measured response relative to a control, in per cent.

For the assay, the target named is Aminopeptidase N (Plasmodium falciparum (isolate 3D7)) (UniProt O96935). Description: malaria alanyl aminopeptidase activity blockers – biochemical, fluorogenic H-Leu-NHMec substrate, 1536-well (AID 1445).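 Note: plate controls were DMSO full reaction for no effect and no enzyme background for full effect.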 The note with it: recombinant M1AAP, H-Leu-NHMec fluorogenic kinetic assay; at 30 µM, active compounds read high unless noted.
Chain of Aminopeptidase N (Plasmodium falciparum (isolate 3D7)) (O96935 whole entry, looked up): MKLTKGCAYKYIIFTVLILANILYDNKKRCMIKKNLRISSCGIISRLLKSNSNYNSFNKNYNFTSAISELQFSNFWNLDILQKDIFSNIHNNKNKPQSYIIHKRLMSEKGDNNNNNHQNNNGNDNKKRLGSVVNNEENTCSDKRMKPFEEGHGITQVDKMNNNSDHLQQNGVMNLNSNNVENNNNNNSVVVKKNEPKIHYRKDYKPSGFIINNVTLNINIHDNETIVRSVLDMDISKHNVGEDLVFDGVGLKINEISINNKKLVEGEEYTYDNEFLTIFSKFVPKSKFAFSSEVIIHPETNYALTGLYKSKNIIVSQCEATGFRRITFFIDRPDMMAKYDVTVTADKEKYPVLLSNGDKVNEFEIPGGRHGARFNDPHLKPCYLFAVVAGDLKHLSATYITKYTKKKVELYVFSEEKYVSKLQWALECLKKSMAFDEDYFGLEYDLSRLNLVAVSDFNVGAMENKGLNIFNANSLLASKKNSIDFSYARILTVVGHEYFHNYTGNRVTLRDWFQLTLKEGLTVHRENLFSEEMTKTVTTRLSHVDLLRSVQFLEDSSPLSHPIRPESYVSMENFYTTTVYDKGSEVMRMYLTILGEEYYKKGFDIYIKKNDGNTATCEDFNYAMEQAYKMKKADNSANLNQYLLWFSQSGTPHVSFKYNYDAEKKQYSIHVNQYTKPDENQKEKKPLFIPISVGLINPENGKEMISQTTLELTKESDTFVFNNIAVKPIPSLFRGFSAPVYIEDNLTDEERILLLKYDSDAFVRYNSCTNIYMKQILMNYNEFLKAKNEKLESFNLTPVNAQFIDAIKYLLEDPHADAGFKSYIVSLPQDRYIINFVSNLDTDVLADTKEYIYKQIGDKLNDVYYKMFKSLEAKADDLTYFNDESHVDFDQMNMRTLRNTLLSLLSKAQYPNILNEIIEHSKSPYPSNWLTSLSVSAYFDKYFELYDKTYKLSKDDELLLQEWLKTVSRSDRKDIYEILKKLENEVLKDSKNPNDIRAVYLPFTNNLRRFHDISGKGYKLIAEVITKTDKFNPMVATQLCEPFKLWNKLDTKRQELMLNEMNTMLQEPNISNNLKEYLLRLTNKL
Regarding `CC1(NC(=S)NCCO)CCS(=O)(=O)C1` (stereo not given), the inhibition was 6.94%.

Consider `O=C(Nc1ccc(N2CCN(C(=O)c3ccc(Cl)cc3)CC2)cc1)c1cccnc1`, for which the inhibition is 3.47%.

For the compound `CCOC(=O)N1CCC(NC(=O)c2ccc3c(c2)sc2nc(-c4ccc(OC)cc4)cn23)CC1`, the inhibition was 6.96%.

`COc1ccc(-c2cc(=O)c3c(O)c(OC)c(O)cc3o2)cc1`: the inhibition was 17%.

`Cc1cc(NC(=O)Cn2c(=O)n(Cc3ccccc3)c(=O)c3ccccc32)no1`: the inhibition is 23.7% (active).

For the compound `O=C(O)C(c1ccccc1)C1(O)CCCC1` (stereo not given), the inhibition is 16.5%.

Turning to `CCOc1cc(/C=C(/C#N)c2ccc(F)cc2)ccc1OCc1ccc(C(=O)O)o1`, the inhibition is 17.8%.

Consider `Cc1cc(C)nc(N2CCC(C(=O)NCCc3ccc(F)cc3)CC2)n1`, for which the inhibition was 3.16%.

Take `Cc1ccc(SCc2[nH]nc3c2C2(C(=O)N(C)c4ccccc42)C(C#N)=C(N)O3)cc1` (stereo not given): the inhibition was 5.03%.

As to `Cc1c(NC(=O)CN2C(=O)NC3(CCCCC3)C2=O)c(=O)n(-c2ccccc2)n1C`, the inhibition is -1.23%.

In the case of `C=CCn1c(C(CC)CC(C)(C)O)n[nH]c1=S` (stereo not given), the inhibition is -5.97%.

Turning to `O=C(CSc1ncc(C(F)(F)F)cc1Cl)NCC1CCCO1` (stereo not given), the inhibition is 0.4%.

Take `Cc1ccc(-c2nc3ccccc3c(=O)n2NC(=O)c2cccs2)cc1`: the inhibition is 5.47%.

Take `O=S(=O)(Nc1cccnc1)c1ccc(Cl)cc1`: the inhibition is 1.51%.

For the compound `CNc1oc(-c2ccc(C)cc2)nc1P(=O)(c1ccccc1)c1ccccc1`, the inhibition is -2.06%.

`CC1CCCC(C)N1NC(=S)Nc1ccc(OC(F)F)cc1` (stereo not given): the inhibition is 3.89%.

Take `Cc1ccc(-c2nc3ncccc3o2)cc1NC(=S)NC(=O)c1ccco1`: the inhibition is 4.38%.

Turning to `Cn1nc(C(=O)Nc2sc3c(c2C#N)CCCC3)ccc1=O`, the inhibition is 4.41%.

With `O=Cc1ccc(-c2ccc(C(=O)O)cc2)o1`, the inhibition is 7.72%.

In the case of `COc1ccc2c(c1)OC13CCCCC1C2C(C(=O)c1ccccc1)C(=O)N3` (stereo not given), the inhibition was -8.77%.

Take `CCOC(=O)c1c(NC(=O)C2CCCO2)sc(C)c1C` (stereo not given): the inhibition is 2.42%.

As for `COc1cccc(C2=NOC(C(=O)NCCCn3ccnc3)C2)c1` (stereo not given), the inhibition is 2.65%.

For `O=C(NC1CCCC1)C(c1ccncc1)N(Cc1cccs1)C(=O)c1csnn1` (stereo not given), the inhibition was 24.6% (active).

For `CCOC(=O)Cn1c(=O)c2c(nc(N3CCOCC3)n2C)n(C)c1=O`, the inhibition is 0.98%.

As to `CCc1ccc(S(=O)(=O)NCc2csc(C)n2)s1`, the inhibition was 9.49%.

As for `COC(=O)CSc1[nH]c2ccc(F)cc2c1[N+](=O)[O-]`, the inhibition was 13%.

Consider `CN(C)c1ccc(NC(=O)c2sc(SCC(=O)Nc3ccc(Br)cc3)nc2N)cc1`, for which the inhibition was 4.44%.

`Cn1c(SCC(=O)N(Cc2ccccc2)C(C)(C)C)nc2ccccc21`: the inhibition is -3.33%.

Consider `NS(=O)(=O)c1ccc(CCNC(=O)CSc2ccc(Cl)cc2)cc1`, for which the inhibition was 9.38%.

For the compound `Clc1ccc(CN2C3=NCCN3c3ccccc32)cc1`, the inhibition was 7.94%.

Turning to `COc1ccc(N(C(=O)C(C)C)S(=O)(=O)c2ccc3c(c2)n(C)c(=O)n3C)cc1`, the inhibition was 4.01%.

As for `COc1ccc(C(=O)N2CCC(n3c(C)nc4cc(F)ccc43)CC2)cc1`, the inhibition was -1.13%.

Regarding `COc1ccc(NC(=O)C2CCN(S(C)(=O)=O)CC2)cc1Cl`, the inhibition was 4.6%.

Turning to `COCc1[nH]nc2c1C(c1ccsc1)C(C#N)=C(N)O2` (stereo not given), the inhibition was 1.23%.

Consider `CC(=O)Nc1ccc(Nc2cc(-c3ccccc3)nc3ncnn23)cc1`, for which the inhibition is 1.24%.

As for `O=C(O)CSCC(=O)Nc1ccc(-c2nc3ccccc3s2)cc1`, the inhibition was 7.28%.

For the compound `COc1ccc(C2CC(=O)C(C=NCCN3CCN(C(=S)Nc4ccccc4)CC3)=C(O)C2)cc1OC` (stereo not given), the inhibition was 12.8%.

As to `CCc1nnc(NC(=O)C2CCCN(c3nc(C)cc(C)n3)C2)s1` (stereo not given), the inhibition is 3.57%.

Take `CC(=O)NS(=O)(=O)c1ccc(NC(=O)c2ccc3c(c2)C(=O)N(CCC(C)C)C3=O)cc1`: the inhibition was 9.98%.

Regarding `CSCC[C@@H](C(=O)NCc1cccs1)N1Cc2ccccc2C1=O`, the inhibition was 6.93%.

Take `OC1=C(O)c2nc3ccccc3nc21`: the inhibition was -5.83%.

Regarding `O=C(NCCCc1ccccc1)c1ccncc1`, the inhibition is -1.01%.

Regarding `NS(=O)(=O)c1ccc(N2N=C(c3ccccc3)CC2c2ccccc2)cc1` (stereo not given), the inhibition was 19.1%.

As for `Cc1ccccc1NC(=O)CN1C(=O)S/C(=C\c2ccc(-c3cccc(C(=O)O)c3C)o2)C1=O`, the inhibition is -2.06%.

As for `CCCc1cc(=O)[nH]c(Nc2cc(OC)ccc2OC)n1`, the inhibition is -0.31%.

As for `CCC(=O)Oc1ccc2c(C)cc(=O)oc2c1C(=O)CC`, the inhibition is 1.59%.

Regarding `O=C(O)C1C2C=CC(C2)C1C(=O)NCc1cccnc1` (stereo not given), the inhibition is 2.34%.

Take `O=[N+]([O-])c1ccc(Oc2c(F)c(F)nc(N3CCCC3)c2F)cc1`: the inhibition was 1.61%.

As for `COc1ccc(-n2ncc(N(C)n3cccc3)c(Cl)c2=O)cc1`, the inhibition was 4.45%.

Take `O=C1c2oc3ccccc3c(=O)c2C(c2cccs2)N1CCCN1CCOCC1` (stereo not given): the inhibition is 16.3%.

With `COc1cc(NC(=O)c2ccc([N+](=O)[O-])o2)ccc1NC(=O)c1cccs1`, the inhibition was 4.73%.

As to `COc1cc(CCC(=O)OCC(=O)Nc2ccccc2C(C)C)cc(OC)c1OC`, the inhibition was -3.32%.

In the case of `CN1CCN(c2ccc(NC(=O)c3ccccc3Br)cc2)CC1`, the inhibition was 3.56%.

Turning to `O=c1c2c(nc3nc(NCc4cccc(Cl)c4)[nH]n13)CCC2`, the inhibition is 9.8%.

As for `COCCN(C(=O)c1csnn1)C(C(=O)NC1CCCCC1)c1sccc1C` (stereo not given), the inhibition was 21.1%.

For the compound `Nc1nonc1C(=O)N/N=C/c1ccc(Br)o1`, the inhibition was 15.9%.

`Cc1ccc(NC(=O)Nc2sc(=S)n(C)c2C)cc1`: the inhibition was -0.53%.

In the case of `O=C(COc1ncnc2c(Cl)cc(Cl)cc12)N1CCN(S(=O)(=O)c2ccccc2)CC1`, the inhibition is 5.95%.

For the compound `NC(=O)c1cccc(CC(=O)c2ccccc2)c1`, the inhibition was 8.26%.

With `Cc1ccc(SCC(=O)Nc2ccccc2C(=O)O)cc1`, the inhibition is -0.6%.

Regarding `CCC1CCCCN1C(=S)NC(=O)c1ccc([N+](=O)[O-])cc1` (stereo not given), the inhibition is 5.65%.

On to `c1ccc2sc(NC3=NCN(CCN4CCOCC4)CN3)nc2c1`, for which the inhibition was -2.82%.

With `O=C(O)CCCC(=O)Nc1ccc(Sc2ccc([N+](=O)[O-])cc2)cc1`, the inhibition is 2.99%.

With `Cc1ccc(C(=O)NCc2ccc(Cl)c(Cl)c2)o1`, the inhibition is 7.75%.

`O=S(=O)(Nc1nc2ccc(S(=O)(=O)N3CCCCC3)cc2s1)c1ccccc1`: the inhibition was 23.2%.

Take `COCCn1c(SCc2cc(C(C)=O)ccc2OC)nc2cc(Cl)ccc2c1=O`: the inhibition was 2.27%.

`NC(CC(=O)O)c1ccc(F)cc1` (stereo not given): the inhibition is 0.38%.

Regarding `Cc1ccc(Cl)cc1NC(=O)c1cccc(OC(F)F)c1`, the inhibition was 5.73%.

Regarding `Cc1ccc(C(=O)N/N=C\c2ccc(-c3ccc(Cl)cc3)o2)cn1`, the inhibition is 8.72%.

As for `O=C(NNS(=O)(=O)c1ccccc1F)c1sccc1-n1cccc1`, the inhibition is 1.58%.

Regarding `O=C(NCCCc1ccccc1)C1CC(=O)N(c2ccc3c(c2)OCCO3)C1` (stereo not given), the inhibition was 2.32%.

As for `O=C(NCc1ccc2c(c1)OCO2)C1CCN(S(=O)(=O)N2CCCCC2)CC1`, the inhibition was 10.8%.

For the compound `CN(C)S(=O)(=O)c1ccc(C(=O)N2CCN=C2SCc2cccnc2)cc1`, the inhibition is -3.94%.

Regarding `O=Cc1c(OCc2ccccc2)ccc2ccccc12`, the inhibition is 16.3%.

Take `CCCOC(=O)c1c(-c2ccc(C)cc2C)csc1NC(=O)C1C2CCC(O2)C1C(=O)O` (stereo not given): the inhibition is -4.77%.

For `Cc1c(N2C(=O)/C(=C\c3ccccc3O)SC2=S)c(=O)n(-c2ccccc2)n1C`, the inhibition is 13%.

`COc1cc(OC)c2c(-c3ccccc3)cc(=O)oc2c1C(CC(=O)N1CCN(c2ccccc2)CC1)c1ccc2c(c1)OCO2` (stereo not given): the inhibition was 5.15%.

Regarding `C=CCn1c(=O)c2ccccc2n2c(SCC(=O)Nc3sc(C)c(CC)c3C(=O)OCC)nnc12`, the inhibition was 1.54%.

In the case of `CS(=O)(=O)N(CC(=O)Nc1ccccc1C(=O)N1CCOCC1)c1ccc2c(c1)OCO2`, the inhibition is 24.9% (active).

Regarding `CS(=O)(=O)N(CC(=O)Nc1ccccc1C(=O)N1CCCC1)c1ccc2c(c1)OCO2`, the inhibition was 4.85%.

As for `CS(=O)(=O)N(CC(=O)Nc1ccccc1C(=O)N1CCOCC1)c1ccccc1`, the inhibition is -1.24%.

Consider `Cc1cc(C(=O)CSc2nnc(C3COc4ccccc4O3)n2C)c(C)n1-c1ccc(F)cc1` (stereo not given), for which the inhibition is 7.16%.

Turning to `CCCOc1cccc(NC(=O)OC2CCN(C)CC2)c1`, the inhibition was -1.59%.

For the compound `Cc1ccc(C(=O)Nc2ncc(Cc3ccc(F)cc3)s2)o1`, the inhibition was 3.37%.

For `O=[N+]([O-])c1ccc(N/N=C\c2cccnc2)nc1`, the inhibition is 6.43%.

For the compound `COc1ccc(C(=O)Nc2nc3nccc(-c4ccccc4)n3n2)cc1`, the inhibition is 0.22%.

Turning to `COC(=O)c1c(NC(=O)CSc2ccccc2N)sc(C)c1C`, the inhibition was 2.47%.

Consider `CCOC(=O)c1c(NC(=O)CSc2ncnc3ccccc23)sc(C)c1C`, for which the inhibition was 1.43%.

As to `O=c1[nH]c(/C(=N\O)c2ccccc2)no1`, the inhibition is 10.2%.

For `Cc1nnc(SCc2ccc(Cl)cc2Cl)[nH]c1=O`, the inhibition is 4.54%.

`S=c1[nH]nc(-c2ccc(Br)cc2)n1Cc1ccco1`: the inhibition was 3.64%.

With `Cn1cccc1Cc1nnc(SCC(=O)NC2CCCCC2)n1-c1ccc(F)cc1`, the inhibition is 6.82%.

For `COc1ccc2ccccc2c1C1CC(=O)N2CN(C)CSC2=C1C#N` (stereo not given), the inhibition is 16%.

As for `CCOc1ccccc1N1CSC2=C(C#N)C(c3c(OC)ccc4ccccc34)CC(=O)N2C1` (stereo not given), the inhibition is 18.2%.

In the case of `COc1ccc2ccccc2c1C1CC(=O)N2CN(C3CCCCC3)CSC2=C1C#N` (stereo not given), the inhibition was 28% (active).
